Out of some 1,400 compounds screened, about 380 (27%) were called active. This is one part of the list. Values without a mark were called inactive.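 The calls were made as follows: active = mean inhibition above 50% across duplicate retests at 10 µM; inactive = the rest.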

The nature of this test: yeast NALP1 reporter signal suppression – S. cerevisiae, luminescence, single concentration, NALP1 inhibitor project, confirmation (AID 488841).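 Also: plate controls were DMSO in galactose medium for no effect and cells in plain SD medium for full effect.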 Conditions: S. cerevisiae NALP1/ASC/Caspase-1 reporter, beta-gal luminescence; at 10 µM; hits give high values.
In general, inhibition refers to the relative decrease from the control value, in per cent. Regarding `Cc1c(NC(=O)c2cc3c(s2)-c2ccccc2OC3)cccc1[N+](=O)[O-]`, the inhibition was 34.7%. As for `COC(=O)c1ccccc1NC(=O)C1CCN(C(=O)c2cc(OC)cc(OC)c2)CC1`, the figure is 20.4%. In the case of `CCCCNC(=O)C(=O)N/N=C/c1cccc(Br)c1`, the inhibition is 45.6%. Under `COc1ccc(Nc2ccnc(Nc3ccc(OC)cc3)n2)cc1` stands 55% (active); under `CNc1nc(SCc2ccccc2Cl)nc2c1CCCC2`, 99% (active); under `CC1CCN(c2ccccc2NC(=O)c2ccc(N3CCOCC3)c([N+](=O)[O-])c2)CC1`, 1.35%. Under `C=CCNCCOCCSc1ccc(Cl)cc1` stands 45.3%. Under `CC(C)C(NC(=O)CN1C(=O)c2ccccc2S1(=O)=O)C(C)C` stands 21.5%; under `CC1CCCN(c2nc(NCc3ccco3)nc(N)c2[N+](=O)[O-])C1` (configuration not stated), 55.1% (active); under `Cc1nc2cc(C(=O)NCc3ccc4c(c3)OCO4)ccc2n1-c1ccc(Br)cc1`, 43.1%.

As for `O=S(=O)(Nc1ccc(Oc2ncccn2)c(Cl)c1)c1ccc(F)cc1`, the inhibition was 23%.

Turning to `CC(/C=N/NC(=O)c1c(Br)cnn1C)=C\c1ccccc1`, the inhibition was 54.4% (active). Under `OC(CNCCc1ccc(C(F)(F)F)cc1)COc1cccc2ccccc12` (configuration not stated) stands 65.5% (active). As for `Clc1ccc(OCCCNCc2ccccc2)c2ccccc12`, the figure is 49.3%; as for `CCOC(=O)c1c(C)[nH]c2c1-c1ccccc1C(=O)C2=O`, 25.1%; as for `COc1ccc(C2SCC(=O)N2CCCN(C)C)cc1` (configuration not stated), 35%. Under `Nc1ccc2c(c1)C/C(=C/c1ccco1)C2=O` stands 18.6%; under `CC(C)CN=C(NS(=O)(=O)c1ccccc1)C(Cl)(Cl)Cl`, 43.6%; under `Cc1ccc(NC(=O)CNc2ccc(OC(C)C)cc2)cc1`, 50.8% (active).

For `Cc1[nH]c2ccccc2c1C(=O)CSc1nc2ncc(Cl)cc2[nH]1`, the inhibition was 25.4%.

`CC(C)(C)c1nnc(N/N=C/c2cc(Br)ccc2O)n(N)c1=O`: the inhibition was 53.5% (active). Turning to `COCCN(CCOC)c1ncnc2c1cnn2-c1ccc(Cl)cc1`, the inhibition is 56.8% (active). For the compound `Cc1ccc(S(=O)(=O)N[C@@H](Cc2ccccc2)C(=O)CCl)cc1`, the inhibition was -1.6%. Regarding `O=c1cc(-c2ccccc2)[nH]c2nc3ccccc3n12`, the inhibition is 39.5%. Under `C=CCNCCOc1ccc(C(C)(C)c2ccccc2)cc1` stands 60.4% (active); under `O=C(NC1CCCC1)c1ccc(CN2CCOCC2)cc1`, 33.8%; under `CN1/C(=C\C(=O)Nc2ccc(Cl)cc2)C(C)(C)c2ccccc21`, 42.2%.

As to `O=S(=O)(c1ccc(Br)cc1)N1CCCN(Cc2cccc(F)c2)CC1`, the inhibition was 59.5% (active).

As for `C#C[C@]1(O)CC[C@H]2[C@@H]3CCc4cc(O)ccc4[C@H]3CC[C@@]21C`, the inhibition is 65.4% (active). For the compound `CC(=O)N1CC[n+]2c(-c3ccc(Cl)cc3Cl)csc21`, the inhibition is 19.1%. In the case of `COc1ccc(N2C(=O)C(Cl)=C(Nc3c(C)n(C)n(-c4ccccc4)c3=O)C2=O)cc1`, the inhibition is 36.8%. Under `COc1ccccc1C(=O)Nc1ccc(OCc2nnc3c4ccccc4c(C)nn23)cc1` stands 36.5%. Take `CCC(C)c1ccc(OCCn2ccnc2)cc1` (configuration not stated): the inhibition was 58.6% (active).

On to `O=C(/C=C/c1cccc([N+](=O)[O-])c1)c1ccco1`, for which the inhibition is 38.9%. As to `COCCNC(=O)CCc1ccc(S(=O)(=O)Nc2ccc(C)cc2)cc1`, the inhibition was 25.8%.

As to `CCOc1ccc(C(=O)NC(=S)Nc2ccccc2N2CCCCC2)cc1[N+](=O)[O-]`, the inhibition is 43.9%.

Take `CSCc1ccc(C(=O)Nc2cc(C)cc(C)c2)cc1`: the inhibition is 76% (active). `CSc1sc(C(=O)N2CCc3ccccc32)cc1S(=O)(=O)C(C)C`: the inhibition was 20.9%.

As to `O=C(NN1C(=O)c2cc(Br)ccc2NC1c1cc(Br)cc(Br)c1O)c1ccncc1` (configuration not stated), the inhibition was 64.8% (active). Under `CC1CCCCN1C(=S)Nc1ccc2nc3n(c(=O)c2c1)CCCCC3` (configuration not stated) stands 35%.

In the case of `CCc1cc(OCCCCNCc2ccccc2)ccc1Cl`, the inhibition was 43.2%. As for `Cc1ccccc1Nc1cc(C)c2c(O)cccc2n1`, the figure is 65.8% (active). As for `CCOc1ccc(C(=O)Nc2ccc(-c3nc4ccccc4[nH]3)cc2)cc1[N+](=O)[O-]`, the figure is 26.6%; as for `CCN(CC)c1ccc(/C=N/OC(C)C(=O)Nc2ccc(C)cc2)cc1` (configuration not stated), 41%. Under `O=C(COC(=O)/C=C/c1cccs1)Nc1nc(-c2ccccc2)cs1` stands 13.8%. For `O=[N+]([O-])c1cc(S(=O)(=O)N2CCCCCC2)ccc1F`, the inhibition is 74.7% (active). Under `CCOc1ccc(NC(=O)c2cc3c(C)nc4ccccc4c3o2)cc1` stands 17.3%; under `COc1ccc2c(c1)O/C(=C\c1sccc1C)C2=O`, 65.4% (active).

As to `CN(C)CCCN(C(=O)CCS(=O)(=O)c1ccccc1)c1nc2cc3c(cc2s1)OCO3`, the inhibition is 61.2% (active). Under `O=C(c1ccc(COc2ccccc2Br)cc1)N1CCCCC1` stands 36.5%; under `COc1ccc(-c2nc3cnccn3c2Nc2ccc(C)cc2)cc1`, 38.7%. As for `COCCN=C1Sc2nc3ccc(C)cc3cc2CN1Cc1ccco1`, the figure is 45.9%. Consider `Oc1c(Br)cc(Br)cc1C=Nc1cccnc1`, for which the inhibition is 36.4%.

For `CC1CCN(CCOc2ccc(Cl)c(Cl)c2)CC1`, the inhibition is 43.7%.

On to `O=C(COC(=O)CCSc1ccccc1)NCc1ccccc1Cl`, for which the inhibition is 22.2%. As for `COc1ccc(C(=O)/C=C/Nc2ccc([N+](=O)[O-])cc2C)c(OC)c1`, the figure is 4.95%; as for `COc1cccc(-c2nn(C)c3sc(C(=O)N4CCOCC4)cc23)c1`, 35.3%; as for `CN(C)c1ccc(/C=C/c2ccc3ccccc3[n+]2C)cc1`, 85.5% (active). As for `CC(C)Oc1ccc(NC(=O)CCC(=O)O)cc1`, the figure is 21.6%; as for `Cc1cc(C(=O)COC(=O)c2ccc[nH]c2=O)c(C)n1-c1ccccc1`, 58.6% (active). Under `CCn1nc(C)cc1Nc1ccccc1` stands 22.3%; under `CC(C)(C)c1cc(C(=O)O)n[nH]1`, -1.95%. In the case of `CCOC(=O)c1c(O)c2cc(Cl)ccc2n(CC)c1=O`, the inhibition was 40.1%. Under `N#Cc1cnn(-c2ncnc3sc4c(c23)CCCC4)c1N` stands 33.3%; under `O=C(CCC1CCCCC1)N1CCN(Cc2ccc3c(c2)OCO3)CC1`, 59.6% (active); under `CC(=O)NS(=O)(=O)c1ccc(NC(=O)CSc2ccccc2)cc1`, 8.45%.

On to `CSc1ccc(S(=O)(=O)NCc2ccc(C)cc2)cc1`, for which the inhibition is 38.7%. `CSc1ccc(/C=C/C(=O)c2ccc(NC(C)=O)cc2)cc1`: the inhibition was 51% (active). Turning to `Cn1c2ccccc2c(=O)c2c(=O)n(C3CCCCCC3)c(C3CCCCC3)nc21`, the inhibition is 41%. Under `O=S(=O)(Cc1cc(Sc2ccccc2)nc(-c2ccccc2)n1)c1ccccc1` stands 19.4%. As for `Cc1ccc(NC(=O)N2CCc3ccccc3C2)cc1`, the figure is 64.8% (active); as for `NC(=O)/C=C\C(=O)Nc1cccc(C(F)(F)F)c1`, 71.8% (active). Under `COC(=O)Nc1nc(C)c(C(=O)c2ccccc2)s1` stands 44.9%. As for `Cc1ccccc1Cn1c(=N)n(CC(=O)c2ccc([N+](=O)[O-])cc2)c2ccccc21`, the inhibition was 49.5%. Under `COC(=O)/C=C/C(=O)N1CCN(c2cccc(Cl)c2)CC1` stands 54.7% (active).

For `O=C(CC1Sc2ncnn2C1=O)Nc1ccc(Br)cc1` (configuration not stated), the inhibition was 41.1%.

For `CS(=O)(=O)N(CC(=O)Nc1ccccc1Sc1ccccc1)C1CCCCC1`, the inhibition is -0.35%. As for `COc1ccc2c(c1)CC/C(=C/c1ccco1)C2=O`, the figure is 71.4% (active); as for `Cc1ccc(/C(COc2ccccc2O)=N\O)cc1`, 44%. Turning to `CC(OC(=O)Cc1c(F)cccc1Cl)C(=O)NCCC1=CCCCC1` (configuration not stated), the inhibition was 46.2%. As to `COc1ccc2cc(C(C)c3nc4ccccc4c(=O)n3N)ccc2c1` (configuration not stated), the inhibition was 53.1% (active). As for `COC(=O)c1ccccc1NC(=O)CN1CCC(n2nnc3cc(F)ccc32)CC1`, the figure is 24.9%; as for `CCCCNC(=O)Nc1nnc(-c2ccc(Cl)cc2)o1`, 44.9%; as for `CC(C)(C)c1cc2cccnc2n1Cc1cccc(Cl)c1`, 35.9%. Take `O=C(Nc1ccccc1)Nc1ccc(Br)cc1F`: the inhibition is 50.3% (active).

With `CN(C#N)c1nc(Cl)nc(Nc2cccc(Cl)c2)n1`, the inhibition is 23.4%. As for `CCCc1cc(C(=O)O)c2ccccc2n1`, the figure is 27.6%. As for `CC1CCCC/C1=N\Nc1ccc(S(N)(=O)=O)cc1[N+](=O)[O-]` (configuration not stated), the figure is 30.3%; as for `CCC(C(=O)OC)n1cnc2scc(-c3ccc(C)c(C)c3)c2c1=O` (configuration not stated), 98.8% (active); as for `CN(C)S(=O)(=O)c1ccc(N2CCCC2)c(C(=O)Nc2nc3ccccc3s2)c1`, 36.7%. For the compound `O=C(NCCCc1ccccc1)c1ccccc1O`, the inhibition is 53% (active). On to `CCn1c(C)[n+](CC(O)COCC2CC=CCC2)c2ccccc21` (configuration not stated), for which the inhibition was 40%. Take `COC1=C(Nc2ccccc2)C(=O)c2ccccc2C1=O`: the inhibition is 17.4%.

Regarding `O=c1[nH][nH]c(-c2ccccc2O)c1C(C[N+](=O)[O-])c1ccc(Cl)cc1Cl` (configuration not stated), the inhibition is 37.8%. In the case of `CCOC(=O)c1c(C)[nH]c(C(=O)COC(=O)c2oc3ccccc3c2C)c1C`, the inhibition is 23.3%.

Consider `CN(C)c1ccc(N=C/C=C2/N(C)c3ccccc3C2(C)C)cc1`, for which the inhibition was 47.2%. Under `Cc1ccc(C(=O)/C=C\C(=O)c2ccc(C)cc2)cc1` stands 51.1% (active); under `C=CCCCCc1nc2ccccc2c(=O)n1N`, 33%. As for `Cc1cc(C)cc(-n2nnc(C(=O)NCc3ccccc3)c2N)c1`, the figure is 34.6%; as for `CCCN(Cc1nc(-c2ccc(Cl)cc2)no1)CC1CCCO1` (configuration not stated), 53.1% (active); as for `C#CCOc1c(Br)cc(/C=N/O)cc1OCC`, -19.1%. Under `COc1cccc(N2CCN(C3CCCC(C)C3)CC2)c1` (configuration not stated) stands 25.3%.

These data come from PubChem BioAssay AID488841 (Sanford-Burnham Center for Chemical Genomics, 2010).
